MCL1 BIM primary – inhibitors of MCL1 binding to BIM-BH3, primary screen, biochemical, fluorescence polarization. Induced myeloid leukemia cell differentiation protein Mcl-1 (Homo sapiens), Q07820. GST-MCL1 / FITC-Bim-BH3 fluorescence polarization. inhibition, % at 10.9 µM. 320,000 tested, 0.68% active. AID 2057, 2009;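 active = inhibition above the mean inhibition of all tested compounds plus 3 SD, set per campaign, cut at about 40% in these data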;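 also: 0% = DMSO wells and 100% = unlabeled Bim-BH3 peptide control; higher means more loss of mP so more displacement of Bim peptide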
Target sequence (Q07820 whole entry, looked up): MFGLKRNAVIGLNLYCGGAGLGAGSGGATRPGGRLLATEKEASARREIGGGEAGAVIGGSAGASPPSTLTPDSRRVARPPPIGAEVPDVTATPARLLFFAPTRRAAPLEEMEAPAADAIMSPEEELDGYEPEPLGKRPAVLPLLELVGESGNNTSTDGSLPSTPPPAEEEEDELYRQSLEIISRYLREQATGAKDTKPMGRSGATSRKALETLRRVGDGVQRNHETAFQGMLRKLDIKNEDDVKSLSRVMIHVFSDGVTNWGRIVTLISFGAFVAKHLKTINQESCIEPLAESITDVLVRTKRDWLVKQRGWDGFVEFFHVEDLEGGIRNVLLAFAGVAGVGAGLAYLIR
14-3-3 Bad inh – inhibitors of 14-3-3 zeta/Bad binding, primary screen, biochemical, TR-FRET, bovine 14-3-3 zeta; inhibition, % at 21.7 µM; 220,000 tested, 0.71% active; 14-3-3 protein zeta/delta (Bos taurus), P63103; TR-FRET 14-3-3zeta/Dy647-pBad peptide displacement, 1 h;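 active = inhibition above about 70%, limit read from the data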;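 also: 0% = full 14-3-3 plus peptide FRET controls and 100% = background without 14-3-3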
Target sequence (P63103 whole entry, looked up): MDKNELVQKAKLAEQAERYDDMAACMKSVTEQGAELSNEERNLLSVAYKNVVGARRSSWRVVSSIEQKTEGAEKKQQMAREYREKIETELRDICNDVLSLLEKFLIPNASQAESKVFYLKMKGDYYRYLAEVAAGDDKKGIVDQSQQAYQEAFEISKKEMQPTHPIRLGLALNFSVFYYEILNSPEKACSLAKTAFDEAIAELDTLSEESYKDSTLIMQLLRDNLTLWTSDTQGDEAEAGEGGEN
Mcl1-Bid inh – Mcl-1/Bid binding inhibitors, primary screen, biochemical, TR-FRET, 1536-well; AID 1021, 2008; TR-FRET Mcl-1/Bid-Dy647 peptide binding; Induced myeloid leukemia cell differentiation protein Mcl-1 (Homo sapiens), Q07820; inhibition, % at 21.7 µM; 220,000 tested, 0.97% active;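 active = compounds that cut the binding signal by more than half at the single screening dose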;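 also: His-tagged Mcl-1 with europium anti-His antibody binding Bid BH3 peptide; 0% = Mcl-1 plus peptide wells and 100% = peptide-only wells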
Bim-Mcl-1 – inhibitors of Bim peptide binding to Mcl-1, primary screen, biochemical, bead-based flow cytometry, multiplex; Induced myeloid leukemia cell differentiation protein Mcl-1 (Homo sapiens), Q07820; inhibition, % at 10 µM; AID 1009, 2008; Bim peptide-Mcl-1 binding; 190,000 tested, 0.1% active; in the data active = inhibition above about 40%;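 also: 0% = no compound tracer wells and 100% = peptide blocker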
Mcl1-Noxa inh – Mcl-1/Noxa binding inhibitors, primary screen, biochemical, TR-FRET, 1536-well | 220,000 tested, 1.5% active | TR-FRET Mcl-1/Noxa peptide binding, 2 h | Induced myeloid leukemia cell differentiation protein Mcl-1 (Homo sapiens), Q07820 | AID 1022, 2008 | inhibition, % at 21.7 µM;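 active = compounds that cut the protein-peptide binding signal by more than 50% relative to plate controls in a single-dose test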;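 also: His-tagged Mcl-1 with rhodamine Noxa BH3 peptide and terbium anti-His antibody; 0% = Mcl-1 plus Noxa peptide wells and 100% = peptide-only wells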
* marks the source's active call; other numbers are inactive results; x = not tested or not shown; [ ] = another dose, or the depositor's remark. This is a sample that favours compounds with a hit; in the whole collection about 2.5% have one here.

SMILES	MCL1 BIM primary	14-3-3 Bad inh	Mcl1-Bid inh	Bim-Mcl-1	Mcl1-Noxa inh
Cc1ccc(C2C=C(c3ccccc3)Nc3ncnn32)cc1 (stereo not given)	23	x	x	x	x
CCN(CC)S(=O)(=O)c1ccc(C(=O)Oc2coc(CSc3nc(C)cc(C)n3)cc2=O)cc1	6	-6	-3	1	70*
Nc1ccccc1N=Nc1ccccc1N	47*	x	x	x	x
COCCNC(=O)CSc1nc2cc3c(cc2c(=O)n1CCCC(=O)NCc1ccc(OC)cc1)OCO3	-13	19	11	1	0
COc1cc(C(=O)Nc2cc(-c3nc4cc(C)ccc4o3)ccc2C)cc(OC)c1OC	2	79*	49	-1	-8
Cc1ccc(O)c(CP(=O)(c2ccccc2)c2ccccc2)c1	5	-9	-20	16	-1
NS(=O)(=O)c1ccc(NS(=O)(=O)c2ccc(NC(=O)c3ccc(-c4ccccc4)cc3)cc2)cc1	6	-5	54*	1	27
COc1ccc(CNC(=O)C(C)n2nc(C)c3c(C)n(-c4ccc(C)cc4)nc3c2=O)cc1 (stereo not given)	0	x	x	x	x
Cc1csc(NC(=O)CSc2nc3sc(C)c(C)c3c(=O)[nH]2)n1	-10	1	63*	-4	-118
CCOC(=O)c1c(C)[nH]c(C2=NNC(=Nc3ccccc3)SC2)c1C	x	2	-54	-5	12
CC(=O)OCCNc1cc(Sc2nc3ccccc3[nH]2)c2nonc2c1[N+](=O)[O-]	5	3	-106	-6	61*
Cc1cccc(S(=O)(=O)C(C#N)c2nc3ccccc3nc2N2CCCC2)c1 (stereo not given)	11	30	-4	-5	15
CCCCN(C)C(=O)C1CCN(CCCc2ccccc2)CC1	-6	80*	31	1	28
FC(F)c1nc2ccccc2[nH]1	-5	-12	-4	-2	-16
O=C1NC(=NCc2ccccc2)S/C1=C\c1ccccc1	3	-2	7	4	28
COC(=O)N/N=C/c1cn(Cc2ccccc2F)c2ccccc12	-2	-3	-12	x	2
O=C(O)CN1C(=O)/C(=C\c2cc(Br)ccc2OCc2ccccc2Cl)SC1=S	57*	x	x	x	x
CCOc1ccc(C2C(C(=O)Nc3ccc(F)cc3)=C(C)Nc3nc(CCCO)nn32)cc1 (stereo not given)	1	77*	-20	-1	4
CN(C)c1c(F)cc(C(=O)NC(=O)NCc2cccnc2)cc1F	7	x	x	x	x
CC1=C(C(=O)OC(C)C)C(c2ccncc2)n2ncnc2N1 (stereo not given)	10	14	-6	-1	-13
O=C(O)C1CCC(CNCc2ccncc2)CC1 (stereo not given)	1	x	x	x	x
CC1=Cc2ccccc2C(C#N)N1C(=O)c1ccccc1 (stereo not given)	4	14	-18	-3	9
c1ccc(Nc2cccc(Nc3ccccc3)c2)cc1	5	29	20	-6	88*
CC1CCCCN1C(=O)CSc1nnc(Cc2ccccc2)n1C (stereo not given)	-11	4	0	-1	10
CC(C)=C1Cc2ccccc2C1=O	1	-7	-41	2	-2
SMILES	MCL1 BIM primary	14-3-3 Bad inh	Mcl1-Bid inh	Bim-Mcl-1	Mcl1-Noxa inh
CCCc1cc(=O)[nH]c(SCC(=O)c2c[nH]c3ccccc23)n1	-7	-2	0	0	16
O=C(Nc1ccc(Cl)c(Cl)c1)Nc1nc(-c2ccccc2)cs1	3	13	30	-2	51*
Cc1ccc(OCC(=O)Nc2cc(NC(=O)COc3ccc(C)cc3)cc(C(=O)O)c2)cc1	-1	x	x	x	x
O=C(c1ccco1)N1CCN(C2=NS(=O)(=O)c3ccccc32)CC1	-2	-7	-17	0	12
CCOC(=O)c1ccc(N/N=C/c2cc(Br)cc([N+](=O)[O-])c2O)cc1	3	-6	-6	1	61*
[O-][N+]1=C2CCC/C(=N\O)C2=NC12CCCCC2	0	x	x	x	x
NC(=O)c1cc2cc(Br)ccc2oc1=NCc1ccccc1	13	-12	9	0	-1
CC(=O)NCC(=O)OCC(=O)c1ccc(C)cc1	0	22	-3	0	-1
CCOc1ccc2[nH]c3c(NCCc4ccc(OC)c(OC)c4)ncnc3c2c1	4	-3	-49	x	57*
Cc1ccccc1C(=O)N=c1c(C#N)cc2c(=O)n3cccc(C)c3nc2n1Cc1ccco1	15	7	-16	-3	3
COc1ccc(NC(=O)c2ccc(OC)c(S(=O)(=O)N3CCCCC3C)c2)cn1 (stereo not given)	48*	x	x	x	x
Cc1ccccc1N1CCN(S(=O)(=O)CC23CCC(CC2=O)C3(C)C)CC1 (stereo not given)	6	x	x	x	x
CCO[C@H]1OC(C(=O)NC2CC2)=C[C@@H](C2CC2)[C@@H]1CCCO	15	0	-5	0	-31
COC(=O)N1[C@H](Cc2ccccc2)C=C[C@]1(C)C(=O)NCc1ccccn1	2	2	-12	-2	0
CCOC(=O)C1CCN(CC(=O)Nc2c(C(=O)OC)[nH]c3cccc(Cl)c23)CC1	-3	3	99*	0	4
CCC(NC(=O)Nc1cc(OC)c(OC)c(OC)c1)(C(F)(F)F)C(F)(F)F	7	-6	-22	-3	-8
Cn1c(-c2ccccc2)c(/C=N/NC(=O)c2ccc(O)cc2)c2ccccc21	-2	5	-14	x	9
COC/C=C/C1=CC2=CC(=O)C(C)(OC(=O)c3cnc4ccccc4n3)C(=O)C2=CN1c1ccc(CO)cc1 (stereo not given)	91*	x	x	x	x
CCOC(=O)C1=C2NC(=O)c3ccccc3N2C(=O)C1	43*	-12	-29	-1	-1
Clc1nc2c(-c3ccccc3)nnn2c2ccccc12	-2	1	-14	x	7
COc1ccc(-c2[nH]c3ccccc3c2SCCNC(=O)c2ccccc2)cc1	-6	-5	-14	-6	12
CCOc1ccc(C(=O)Nc2cccc(-c3nc4cccnc4o3)c2)cc1Cl	-9	44	51*	0	-4
COc1ccc(-c2ccc(SCC(=O)c3cccs3)nn2)cc1	-2	-11	-24	-1	14
COc1ccc(CCC(C)Nc2cccc(F)c2)cc1 (stereo not given)	1	86*	3	-3	33
CC(=O)OCCNc1cc(SCc2ccco2)c2nonc2c1[N+](=O)[O-]	36	8	-17	-1	32
